Compounds with a hit are over-represented: about 3.2% of the library has one in this group of screens.
rCAG binder: binds r(CAG) RNA repeats. inhibition, % at 3 µM. 1.3% of 370,000 active. r(CAG) RNA repeat, TO-PRO-1 dye displacement fluorescence. AID 651821;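 active means inhibition above the plate cutoff, the mean of all test compounds on that plate plus 3 SD, cut at about 35% in these data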;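 further: higher means more dye released from RNA so lower well fluorescence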
MsrA inh: bovine MsrA inhibition; purified bovine MsrA, absorbance read-out; inhibition, % at 15.5 µM; 0.75% of 360,000 active; AID 651718; in the data active means inhibition above about 4.5%
sPLA2-III inh: Inhibits HGIII-sPLA2 liposome hydrolysis, primary screen | QFRET BODIPY PC-A2 liposome hydrolysis, fluorescence | inhibition, % at 12.2 µM | 0.56% of 370,000 active | Q9NZ20;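 active means inhibition above mean plus 3 SD of compounds lying within the high and low control bounds, cut at about 19% in these data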
Target sequence (Q9NZ20 whole entry, looked up): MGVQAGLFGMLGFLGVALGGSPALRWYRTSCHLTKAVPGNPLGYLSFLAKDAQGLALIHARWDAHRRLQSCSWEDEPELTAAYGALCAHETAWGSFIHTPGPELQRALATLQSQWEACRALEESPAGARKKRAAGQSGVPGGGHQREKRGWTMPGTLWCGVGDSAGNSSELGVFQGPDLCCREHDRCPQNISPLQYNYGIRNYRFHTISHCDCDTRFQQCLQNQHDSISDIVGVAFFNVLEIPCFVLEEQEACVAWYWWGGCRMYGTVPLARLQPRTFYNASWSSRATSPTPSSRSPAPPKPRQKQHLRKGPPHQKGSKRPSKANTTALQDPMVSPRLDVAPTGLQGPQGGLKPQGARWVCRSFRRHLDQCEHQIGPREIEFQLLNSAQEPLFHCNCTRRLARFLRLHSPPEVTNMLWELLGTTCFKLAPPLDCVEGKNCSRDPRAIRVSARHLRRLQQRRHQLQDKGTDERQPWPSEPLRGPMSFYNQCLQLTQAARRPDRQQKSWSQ
bovine MsrA act: bovine methionine sulfoxide reductase A activation; activation, % at 10.6 µM; AID 602163; 0.3% of 360,000 active; purified bovine MsrA, absorbance read-out; in the data active means activation above about 7.5%
PG9 binder: small molecules binding HIV-1 gp120 antibody PG9; 0.43% of 360,000 active; TR-FRET gp120-PG9 antibody binding; inhibition, % at 6.7 µM; AID 624416; in the data active means inhibition above about 8.5%
rCAG binder conf: r(CAG) RNA repeat binding, confirmation; TO-PRO-1 dye displacement fluorescence; shares compounds with rCAG binder; AID 652065; inhibition, % at 3 µM; 70% of 4,300 active;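 active means inhibition above a per-plate cutoff, the mean inhibition of sample wells plus 3 SD, cut at about 35% in these data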;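 further: loss of TO-PRO-1 fluorescence as compound displaces dye from 1x1 AA loop RNA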
dCAG dye counter: counter-screen for rCAG RNA binders: DNA CAG dye complex inhibitors; shares compounds with rCAG binder; 94% of 4,300 active; inhibition, % at 3 µM; AID 652068; d(CAG) DNA oligo TO-PRO-1 dye displacement, fluorescence;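 active means inhibition above its plate's cutoff, the mean test-well inhibition plus 3 SD, cut at about 4.8% in these data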;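 further: hits displace the dye from DNA and so lower well fluorescence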
DNA CAG DR: disrupts DNA CAG TO-PRO-1 complex in dose response | shares compounds with rCAG binder | DNA CAG/GTC duplex TO-PRO-1 dye displacement fluorescence | IC50, µM | 20% of 250 active | AID 686960; in the data active means IC50 below about 10 µM
A number is an active result.

Screening O=C1NC(=O)N(Cc2ccccc2Cl)C(=O)/C1=C/c1cccs1 returned rCAG binder 56, MsrA inh inactive, sPLA2-III inh inactive, bovine MsrA act inactive, PG9 binder inactive, rCAG binder conf inactive and dCAG dye counter inactive.
For N#CC1=C(N)Oc2c(c(=O)oc3ccccc23)C1c1cccnc1 (centres undefined) the results were rCAG binder inactive, MsrA inh inactive, sPLA2-III inh inactive, bovine MsrA act inactive and PG9 binder inactive.
O=C(N/N=C/c1c(O)n(C2CC2)c(=S)[nH]c1=O)c1ccccc1O was read as rCAG binder 38, MsrA inh inactive, sPLA2-III inh inactive, bovine MsrA act inactive, PG9 binder inactive, rCAG binder conf inactive and dCAG dye counter 6.0.
For COCCn1c(O)c(/C=N/NC(=O)CSC(=S)N2CCCC2)c(=O)[nH]c1=S the results were rCAG binder inactive, MsrA inh inactive, sPLA2-III inh inactive, bovine MsrA act inactive and PG9 binder inactive.
Screening Cn1c(O)c(Cc2cccc(Cl)c2Cl)c(=O)n(C)c1=O returned rCAG binder inactive, MsrA inh inactive, sPLA2-III inh inactive, bovine MsrA act inactive and PG9 binder inactive.
For Oc1c(Cl)cccc1Cc1cc(Cl)cc(Cl)c1O the results were rCAG binder 59, MsrA inh inactive, sPLA2-III inh inactive, bovine MsrA act inactive, PG9 binder inactive, rCAG binder conf 62, dCAG dye counter 16 and DNA CAG DR inactive.
Screening O=C1CC(=O)N(Cc2ccccc2)C(=S)N1 returned rCAG binder 72, MsrA inh inactive, sPLA2-III inh inactive, bovine MsrA act inactive, PG9 binder inactive, rCAG binder conf inactive and dCAG dye counter inactive.
Screening CNc1ccc2oc(C[C@H]3O[C@@]4(CC[C@H]3C)O[C@H]([C@H](C)C(=O)c3ccc[nH]3)[C@H](C)C[C@H]4C)nc2c1C(=O)O returned rCAG binder 79, MsrA inh inactive, sPLA2-III inh inactive, bovine MsrA act inactive, PG9 binder inactive, rCAG binder conf 38 and dCAG dye counter 7.3.
For Cc1ccccc1-n1c(O)c(/C=N/NC(=O)c2ccccc2O)c(=O)[nH]c1=S the results were rCAG binder 56, MsrA inh inactive, sPLA2-III inh inactive, bovine MsrA act inactive, PG9 binder inactive, rCAG binder conf 35 and dCAG dye counter 9.0.
`Cc1cc(C=C2C(=O)NC(=S)NC2=O)c(C)n1C1CCCC1` gave rCAG binder 35, MsrA inh inactive, sPLA2-III inh inactive, bovine MsrA act inactive, PG9 binder inactive, rCAG binder conf inactive and dCAG dye counter 9.6.
For CCOc1cc(C2C(C#N)=C(N)Oc3c2c(=O)oc2ccccc32)ccc1OC(=O)c1cccs1 (centres undefined) the results were rCAG binder 47, MsrA inh inactive, sPLA2-III inh inactive, bovine MsrA act inactive, PG9 binder inactive, rCAG binder conf inactive and dCAG dye counter 15.
Cc1ccc2n1Cc1cnnn1-c1ccccc1-2 was read as rCAG binder inactive, MsrA inh inactive, sPLA2-III inh inactive, bovine MsrA act inactive and PG9 binder inactive.
Screening C[C@H](NC(=O)N1C[C@H]2C[C@@H](C1)c1cccc(=O)n1C2)C(=O)Nc1ccc(F)c(F)c1 returned rCAG binder inactive, MsrA inh inactive, sPLA2-III inh inactive, bovine MsrA act inactive and PG9 binder inactive.
COc1ccc(CN2C(=O)CC(=O)NC2=O)cc1 was read as rCAG binder inactive, MsrA inh inactive, sPLA2-III inh inactive, bovine MsrA act inactive and PG9 binder inactive.
For O=C(OC1CC2CCC(N2)C1C(=O)O)c1ccccc1 (centres undefined) the results were rCAG binder inactive, MsrA inh inactive, sPLA2-III inh inactive, bovine MsrA act inactive and PG9 binder inactive.
O=S(=O)(c1ccccc1)N1CCN2CCCC2C1 (centres undefined) was read as rCAG binder inactive, MsrA inh inactive, sPLA2-III inh inactive, bovine MsrA act inactive and PG9 binder inactive.
Screening CC(=O)N1CCN(c2ccc([N+](=O)[O-])cc2C=C2C(=O)NC(=O)NC2=O)CC1 returned rCAG binder 36, MsrA inh inactive, sPLA2-III inh inactive, bovine MsrA act inactive, PG9 binder inactive, rCAG binder conf inactive and dCAG dye counter inactive.
`CCOc1ccccc1-n1c(O)c(C=NCCCn2ccnc2)c(=O)[nH]c1=O` gave rCAG binder inactive, MsrA inh inactive, sPLA2-III inh inactive, bovine MsrA act inactive and PG9 binder inactive.
For Cc1cc(C=C2C(=O)N(C)C(=S)N(C)C2=O)c(C)n1C1CCCCC1 the results were rCAG binder inactive, MsrA inh inactive, sPLA2-III inh inactive, bovine MsrA act inactive and PG9 binder inactive.
Cc1cc(/C=C2\C(=O)NC(=O)N(Cc3ccccc3)C2=O)c(C)n1-c1ccc(Cl)c(C(=O)O)c1 was read as rCAG binder 43, MsrA inh inactive, sPLA2-III inh inactive, bovine MsrA act inactive, PG9 binder inactive, rCAG binder conf 65 and dCAG dye counter 24.
`O=c1oc2ccccc2c(O)c1C(c1ccc([N+](=O)[O-])cc1)c1c(O)c2ccccc2oc1=O` gave rCAG binder 96, MsrA inh inactive, sPLA2-III inh inactive, bovine MsrA act inactive, PG9 binder inactive, rCAG binder conf 94 and dCAG dye counter 76.
Cc1cc(/C=C2\C(=O)NC(=O)N(Cc3ccco3)C2=O)c(C)n1-c1ccc(C(=O)O)cc1 was read as rCAG binder inactive, MsrA inh inactive, sPLA2-III inh inactive, bovine MsrA act inactive and PG9 binder inactive.
For Cc1ccccc1-n1c(O)c(/C=N/Nc2nc3c(c(=O)n(C)c(=O)n3C)n2C)c(=O)[nH]c1=S the results were rCAG binder inactive, MsrA inh inactive, sPLA2-III inh inactive, bovine MsrA act inactive and PG9 binder inactive.
For O=C(O)CCC(=O)NCCC1=c2ccccc2=N/C1=C\c1c(O)n(Cc2ccc(F)cc2)c(=S)[nH]c1=O the results were rCAG binder 35, MsrA inh inactive, sPLA2-III inh inactive, bovine MsrA act inactive, PG9 binder inactive, rCAG binder conf 37 and dCAG dye counter 13.
Screening Oc1c(Cl)cc(Cl)cc1CN1CCN(Cc2ccccc2)CC1 returned rCAG binder inactive, MsrA inh inactive, sPLA2-III inh inactive, bovine MsrA act inactive and PG9 binder inactive.
Cc1cc(/C=C2\C(=O)NC(=O)N(Cc3ccccc3Cl)C2=O)c(C)n1-c1ccc(C(=O)O)cc1 was read as rCAG binder 39, MsrA inh inactive, sPLA2-III inh inactive, bovine MsrA act inactive, PG9 binder inactive, rCAG binder conf 59 and dCAG dye counter 18.
O=C1NC(=O)N(Cc2ccc(F)cc2)C(=O)/C1=C\c1ccoc1 was read as rCAG binder 48, MsrA inh inactive, sPLA2-III inh inactive, bovine MsrA act inactive, PG9 binder inactive, rCAG binder conf 38 and dCAG dye counter 11.
